# From PubChem BioAssay (NCATS)
# Results filed as inconclusive are left out. Entries that show only a call come without a potency. Unmarked numbers belong to inactive results. The source made the active and inactive calls. The call rests on the fitted dose curve; in most records, active means well fitted curve in the direction sought with a large enough effect; inconclusive means small, poorly fitted or top-dose-only effect, or another doubt; inactive means no such curve, though single readings can be large; an effect the other way counts as inactive or inconclusive.
# Legend:
# C33A = experiment: Primary qHTS to identify gynecologic anti-cancer compounds using libraries of approved drugs and bioactive compounds (AID 1345084); details: Gynecologic cancer cell panel viability, ATPlite luminescence, 48 h; series mostly up to 57.5 µM; further: nearly all actives have a fitted effect of over 55% in size; further: potency means the concentration at half of the fitted maximal effect
# How it was run: (§1)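 Cells, 1,000 per well, were allowed to settle for 16 h at 37 C before compound addition. Five concentrations were tested for 48 h, and viability was read by ATPlite luminescence after 15 min at room temperature.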
# CAOV3 = experiment: as above; details: Gynecologic cancer cell panel viability, ATPlite luminescence, 48 h; series mostly up to 57.5 µM
# How it was run: as §1
# CASKI = experiment: as above; details: Gynecologic cancer cell panel viability, ATPlite luminescence, 48 h; series mostly up to 57.5 µM
# How it was run: as §1
# Es-2 = experiment: as above; details: Gynecologic cancer cell panel viability, ATPlite luminescence, 48 h; series mostly up to 57.5 µM
# How it was run: as §1
# HeLa = experiment: as above; details: Gynecologic cancer cell panel viability, ATPlite luminescence, 48 h; series mostly up to 57.5 µM
# How it was run: as §1
# JEG-3 = experiment: as above; details: Gynecologic cancer cell panel viability, ATPlite luminescence, 48 h; series mostly up to 57.5 µM
# How it was run: as §1
# OV90 = experiment: as above; details: Gynecologic cancer cell panel viability, ATPlite luminescence, 48 h; series mostly up to 57.5 µM
# How it was run: as §1
# PA-1 = experiment: as above; details: Gynecologic cancer cell panel viability, ATPlite luminescence, 48 h; series mostly up to 57.5 µM
# How it was run: as §1
# SKOV3 = experiment: as above; details: Gynecologic cancer cell panel viability, ATPlite luminescence, 48 h; series mostly up to 57.5 µM
# How it was run: as §1
# Tov112D = experiment: as above; details: Gynecologic cancer cell panel viability, ATPlite luminescence, 48 h; series mostly up to 57.5 µM
# How it was run: as §1
# Hek293T = experiment: as above; details: Gynecologic cancer cell panel viability, ATPlite luminescence, 48 h, control line for the selectivity index; series mostly up to 57.5 µM
# How it was run: as §1
# Tov-21-G = experiment: as above; details: Gynecologic cancer cell panel viability, ATPlite luminescence, 48 h; series mostly up to 57.5 µM
# How it was run: as §1
# [1] = qHTS assay to identify inhibitors of the type 1 interferon - major histocompatibility complex class I in skeletal muscle: Counter screen cell viability and HiBit confirmation (AID 1347412); details: iHSKM muscle cells + IFN-b, HiBiT or CellTiter-Glo, 24 h, at 45.9 µM (top of the series); further: nearly all actives have a fitted effect of over 60% in size
# How it was run: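 Human myoblast knock-in line, 4.0 ng/ml IFN-beta stimulation, 24 h compound treatment. Endpoints: HiBiT lytic luminescence (HLA-B level) and CellTiter Glo (ATP). Dosing 12 concentrations, 3-fold steps, 46 uM highest final.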
SMILES,Potency (C33A),Potency (CAOV3),Potency (CASKI),Potency (Es-2),Potency (HeLa),Potency (JEG-3),Potency (OV90),Potency (PA-1),Potency (SKOV3),Potency (Tov112D),Potency (Hek293T),Potency (Tov-21-G),"activity change, negative = inhibition ([1]; HiBiT) [%]","activity change, negative = inhibition ([1]; Viability) [%]"
Nc1nc(Nc2ccc(S(N)(=O)=O)cc2)n(C(=S)Nc2c(F)cccc2F)n1,inactive,inactive,inactive,inactive,15.8 µM (active),inactive,inactive,inactive,inactive,–,–,–,–,–
Cc1nc([C@](C)(O)CO)sc1-c1cnc(N)c(O[C@H](C)c2cc(F)ccc2-n2nccn2)c1,inactive,inactive,inactive,inactive,8.91 µM (active),inactive,–,11.2 µM (active),inactive,inactive,–,–,–,–
O=C1CCC=CC1(O)C(=O)OCc1ccccc1O[C@@H]1O[C@H](CO)[C@@H](O)[C@H](O)[C@H]1O (stereo not given in full),inactive,inactive,inactive,inactive,inactive,–,inactive,–,inactive,inactive,inactive,inactive,–,–
NC1(C(=O)NC(CCO)c2ccc(Cl)cc2)CCN(c2ncnc3[nH]ccc23)CC1 (stereo not given),2.24 µM (active),inactive,inactive,inactive,inactive,inactive,–,inactive,–,inactive,–,1.26 µM (active),–,–
CS(=O)(=O)c1ccc(-c2nnc(/C=C/c3nnc(-c4ccc(C#N)cc4)o3)n2-c2ccccc2Cl)nc1,inactive,inactive,inactive,inactive,inactive,inactive,inactive,inactive,inactive,inactive,–,inactive,–,–
COc1cc(OC)cc(C(=O)Nc2ccc(Cl)c(-c3nc4ccc(N(C)C)cc4[nH]3)c2)c1,inactive,inactive,inactive,inactive,inactive,inactive,–,inactive,inactive,inactive,–,inactive,–,–
Cc1cc(C(N)=O)ccc1-n1c(CCC(=O)O)ccc1-c1ccc(-n2ccnc2)cc1,inactive,inactive,inactive,inactive,inactive,–,inactive,inactive,–,inactive,inactive,inactive,–,–
CCC(CC)C(=O)Nc1sc2c(c1C#N)CCC(C(C)(C)CC)C2 (stereo not given),inactive,inactive,inactive,inactive,inactive,inactive,inactive,inactive,–,inactive,–,inactive,–,–
CS(=O)(=O)NCC1CCC(Nc2nc3c(s2)CCSc2ccccc2-3)CC1 (stereo not given),inactive,inactive,inactive,inactive,inactive,inactive,–,–,–,inactive,inactive,inactive,–,–
C[C@H]1Oc2cc(cnc2N)-c2c(nn(C)c2C#N)CN(C)C(=O)c2ccc(F)cc21,inactive,inactive,inactive,inactive,inactive,inactive,–,–,–,inactive,inactive,–,-24.3,-27.7
COc1cc(Nc2nc3c(s2)CCCC3c2ccc(F)cc2)ccc1-n1cnc(C)c1 (stereo not given),inactive,inactive,inactive,inactive,inactive,inactive,–,inactive,–,inactive,inactive,inactive,–,–
CCC(C)/C=C(C)/C=C/c1cc2c(cn1)C(=O)C(C)(OC(C)=O)C(O)=C2Cl (stereo not given),inactive,inactive,inactive,inactive,inactive,inactive,–,inactive,inactive,inactive,inactive,inactive,–,–
COc1ccc([C@@]2(O)c3c(ccc(CC=C(C)C)c3O)NC(=O)[C@@H]2OC)cc1,inactive,inactive,inactive,inactive,inactive,–,inactive,inactive,inactive,inactive,inactive,inactive,–,–
CC(Cc1cc2c(c(C(N)=O)c1)N(CCCO)CC2)NCCOc1ccccc1OCC(F)(F)F (stereo not given),inactive,inactive,inactive,inactive,inactive,–,inactive,inactive,inactive,inactive,inactive,inactive,–,–
CC1=C(CCC(C)CC(=O)O)[C@@]2(C)CCCC(C)(C)C2CC1=O (stereo not given in full),inactive,inactive,inactive,inactive,inactive,inactive,inactive,inactive,inactive,inactive,–,inactive,–,–
COc1cc(O)cc(/C=C/c2ccc(O[C@@H]3O[C@H](CO)[C@@H](O)[C@H](O)[C@H]3O)cc2)c1,inactive,inactive,inactive,inactive,inactive,–,inactive,inactive,–,inactive,inactive,–,–,–
